An excerpt weighted towards active compounds, which were near 8% of everything screened.
MCF10A rerep: DNA re-replication induction in MCF 10a cells | MCF 10A DNA re-replication, Hoechst nuclear intensity, 48 h | Potency, µM (series often up to 46.1 µM), for the others: top-dose activity, positive = re-replication, usual class: activators | actives 2.9% (n = 350,000) | AID 624296; note: % of control where 0% means no effect; nearly all actives have a fitted effect of over 50% in size
HT1080-NT tox: kills 2HG-producing HT-1080-NT fibrosarcoma cells. AID 686970. actives 1.6% (n = 360,000). HT-1080-NT fibrosarcoma viability, CellTiter-Glo ATP luminescence, 48 h. Potency, µM (doses to about 46.1 µM), for inactives: top-dose activity, negative = less viability, actives largely listed as cytotoxic;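 note: NT is the 2HG producing partner of a matched IDH1 knockdown line; 0% = DMSO-treated cells and -100% = media-only wells without cells; nearly all actives have a fitted effect of over 55% in size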
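Viability of the 2HG-overproducing fibrosarcoma line after 48 hours of compound exposure at 37 degrees C was determined by luminescence with CellTiter-Glo, and concentration-effect curves were then fitted and categorized.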
KB-3-1 cytotox: kills parental KB-3-1 adenocarcinoma cells; actives 1.4% (n = 400,000); Potency, µM (titrated, usually from 46.1 µM), usual class: cytotoxic; KB-3-1 viability, CellTiter-Glo ATP luminescence, 72 h; note: % is set by controls: 0 for no effect and ±100 for the full control effect; nearly all actives have a fitted effect of over 60% in size
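Using CellTiter-Glo luminescence, growth of non-resistant KB-3-1 adenocarcinoma cells is assessed 72 h after pin-tool compound addition at 37 °C. Normalized responses across the concentration series yield fitted curves.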
HT1080 IDH1KD tx: kills HT-1080 cells with IDH1 knockdown | HT-1080 IDH1 knockdown viability, ATP luminescence, 48 h | Potency, µM (series often up to 46.1 µM), without a hit: at the highest dose activity, negative = toxicity, actives largely listed as cytotoxic | actives 2% (n = 360,000);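 note: 0% = DMSO wells and -100% = cell-free medium wells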
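In this qHTS, HT-1080 cells depleted of IDH1 are exposed for 48 h at 37 °C to compound titrations. Toxicity is scored from CellTiter-Glo luminescence, with DMSO as full viability and medium alone as none.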
KB-V1 cytotox: KB-V1 MDR subline cytotoxicity; KB-V1 MDR cells viability, CellTiter-Glo, 72 h; Potency, µM (top dose mostly 46.1 µM), most hits filed as cytotoxic; actives 3.4% (n = 400,000); note: % is set by controls: 0 for no effect and ±100 for the full control effect; nearly all actives have a fitted effect of over 60% in size
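In this primary screen, KB-V1 cells overexpressing P-gp are incubated with library compounds (lowest to highest concentration) for 72 h at 37 degrees C before a luminescent ATP viability read.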
SW480 rereplic: DNA re-replication induction in SW480 cells; SW480 DNA re-replication, Hoechst DNA content imaging, 48 h; Potency, µM (highest dose often 46.1 µM), without a hit: top-dose re-replication activation, hits mostly activators; actives 1.8% (n = 340,000); AID 624297; note: % of control where 0% means no effect; nearly all actives have a fitted effect of over 55% in size
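Compounds, transferred as 23 nL by pin tool, were incubated with cells for 48 hr; DNA content per nucleus was then quantified by Hoechst staining and fluorescence plate imaging.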
Starred values were filed as active, the others as inactive. Calls come from the whole dose curve; as a rule, active = well fitted curve in the direction sought with a large enough effect; inconclusive = small, poorly fitted or top-dose-only effect, or another doubt; inactive = no such curve, though single readings can be large; an effect the other way counts as inactive or inconclusive. Potency is the fitted concentration of half-maximal effect.

How did N=c1n(CCN2CCCCC2)c2ccccc2n1CC(O)c1cccc(Br)c1 (stereo not drawn) do in these assays?
MCF10A rerep: inconclusive; HT1080-NT tox: 23µM*; KB-3-1 cytotox: inconclusive; HT1080 IDH1KD tx: inconclusive; KB-V1 cytotox: inconclusive; SW480 rereplic: inconclusive

What do the screens show for `Cc1ccc2c(Cl)c(C(=O)N/N=C/c3cccn3C)sc2c1`?
MCF10A rerep: 21µM*; HT1080-NT tox: inconclusive; KB-3-1 cytotox: inactive; HT1080 IDH1KD tx: inconclusive; KB-V1 cytotox: inactive; SW480 rereplic: 2%

What do the screens show for `C/C(=N\NC(=O)c1ccc(Cl)cc1)c1ccccn1`?
MCF10A rerep: 3.7µM*; HT1080-NT tox: inconclusive; KB-3-1 cytotox: inconclusive; HT1080 IDH1KD tx: inconclusive; KB-V1 cytotox: inconclusive; SW480 rereplic: inconclusive

How did O=C(O)C(Cc1ccc(OS(=O)(=O)Cc2ccccc2)cc1)NS(=O)(=O)Cc1ccccc1 (stereo not drawn) do in these assays?
MCF10A rerep: -16%; HT1080-NT tox: 12%; KB-3-1 cytotox: inactive; HT1080 IDH1KD tx: 15%; KB-V1 cytotox: inactive; SW480 rereplic: 0%

Results for C=C(C)COc1ccc(-c2nc(N)nc(C(F)(F)F)c2-c2ccc(OC)cc2)c(O)c1 ?
MCF10A rerep: 2.6µM*; HT1080-NT tox: inconclusive; KB-3-1 cytotox: inactive; HT1080 IDH1KD tx: inconclusive; KB-V1 cytotox: inactive; SW480 rereplic: 21µM*

What do the screens show for `CCCCNS(=O)(=O)c1ccc(NS(=O)(=O)c2c(C)cc(C)cc2C)cc1`?
MCF10A rerep: 4.6µM*; HT1080-NT tox: inconclusive; KB-3-1 cytotox: inactive; HT1080 IDH1KD tx: inconclusive; KB-V1 cytotox: inactive; SW480 rereplic: inconclusive

How did COc1ccc(CCN2C(=O)c3[nH]nc(-c4ccccc4O)c3C2c2ccccc2)cc1OC (stereo not drawn) do in these assays?
MCF10A rerep: inconclusive; HT1080-NT tox: inconclusive; KB-3-1 cytotox: 16µM*; HT1080 IDH1KD tx: 33µM*; KB-V1 cytotox: 23µM*; SW480 rereplic: inconclusive

Results for CCOc1ccc(Cl)cc1S(=O)(=O)N1CCN(c2ccc(F)cc2)CC1 ?
MCF10A rerep: inconclusive; HT1080-NT tox: -12%; KB-3-1 cytotox: inactive; HT1080 IDH1KD tx: -7%; KB-V1 cytotox: inactive; SW480 rereplic: inconclusive

Results for CN(C)c1cc[n+](CC[n+]2ccc(N(C)C)cc2)cc1 ?
MCF10A rerep: -12%; HT1080-NT tox: -1%; KB-3-1 cytotox: inactive; HT1080 IDH1KD tx: -2%; KB-V1 cytotox: inactive; SW480 rereplic: -13%

Results for C/C(=N\NC(=S)NC(C)C)c1ccccc1 ?
MCF10A rerep: 9%; HT1080-NT tox: 4%; KB-3-1 cytotox: inactive; HT1080 IDH1KD tx: -1%; KB-V1 cytotox: inactive; SW480 rereplic: -2%

What do the screens show for `COCCN=c1scc(-c2ccc3c(c2)NC(=O)CO3)n1/N=C(\C)c1ccc(O)cc1`?
MCF10A rerep: inconclusive; HT1080-NT tox: inconclusive; KB-3-1 cytotox: inconclusive; HT1080 IDH1KD tx: inconclusive; KB-V1 cytotox: inactive; SW480 rereplic: inconclusive

How did CCOC(=O)c1c(C)n(C)c2ccc(OCC(O)CN3CCCCCC3)cc12 (stereo not drawn) do in these assays?
MCF10A rerep: 8%; HT1080-NT tox: -23%; KB-3-1 cytotox: inactive; HT1080 IDH1KD tx: -9%; KB-V1 cytotox: inactive; SW480 rereplic: 11%

How did O=C(Nc1cccnc1)c1ccco1 do in these assays?
MCF10A rerep: 25%; HT1080-NT tox: -28%; KB-3-1 cytotox: inactive; HT1080 IDH1KD tx: inconclusive; KB-V1 cytotox: inactive; SW480 rereplic: 2%

What do the screens show for `C=CCNC(=O)c1n[nH]c2c1CC(C(C)(C)CC)CC2` (stereo not drawn)?
MCF10A rerep: inconclusive; HT1080-NT tox: 13%; KB-3-1 cytotox: inactive; HT1080 IDH1KD tx: 15%; KB-V1 cytotox: inactive; SW480 rereplic: 14%

Results for c1coc(-c2nnc(-c3ccco3)nn2)c1 ?
MCF10A rerep: -16%; HT1080-NT tox: -5%; KB-3-1 cytotox: inactive; HT1080 IDH1KD tx: 0%; KB-V1 cytotox: inactive; SW480 rereplic: 4µM*

Results for COc1ccc(N(Cc2ccccc2)C(=O)CSc2nnc(Cn3nnc4ccccc43)o2)cc1 ?
MCF10A rerep: inconclusive; HT1080-NT tox: -2%; KB-3-1 cytotox: inconclusive; HT1080 IDH1KD tx: -18%; KB-V1 cytotox: 8.2µM*; SW480 rereplic: inconclusive

What do the screens show for `CCOC(=O)C1(CCOc2ccccc2)CCN(Cc2ccc(O)c(Cl)c2)CC1`?
MCF10A rerep: -7%; HT1080-NT tox: -12%; KB-3-1 cytotox: inactive; HT1080 IDH1KD tx: -8%; KB-V1 cytotox: inactive; SW480 rereplic: 0%

Results for CCC(C)n1c(=O)c(C(=O)Nc2ccccc2S(N)(=O)=O)c(O)c2ccccc21 (stereo not drawn) ?
MCF10A rerep: inconclusive; HT1080-NT tox: inconclusive; KB-3-1 cytotox: 16µM*; HT1080 IDH1KD tx: inconclusive; KB-V1 cytotox: inconclusive; SW480 rereplic: 22%

How did Cc1cc(NC(=O)CSc2nc3sc4c(c3c(=O)n2C)CCCC4)no1 do in these assays?
MCF10A rerep: 19%; HT1080-NT tox: 1%; KB-3-1 cytotox: inactive; HT1080 IDH1KD tx: -3%; KB-V1 cytotox: inactive; SW480 rereplic: 17%

Results for CCOc1cc(/C=C2\SC(=Nc3ccc(CC)cc3)NC2=O)ccc1OCC(=O)O ?
MCF10A rerep: 18µM*; HT1080-NT tox: 14%; KB-3-1 cytotox: inactive; HT1080 IDH1KD tx: 11%; KB-V1 cytotox: inactive; SW480 rereplic: inconclusive

Results for COc1ccc(N2CCN(CCCNC(=O)c3ccc4nc(Cc5ccccc5)oc4c3)CC2)cc1 ?
KB-3-1 cytotox: inconclusive; KB-V1 cytotox: inactive

Results for Cc1ccc(CNC(=O)C2CCCN(S(=O)(=O)c3cccc4nsnc34)C2)cc1 (stereo not drawn) ?
KB-3-1 cytotox: inactive; KB-V1 cytotox: inactive

How did CCOC(=O)c1cnc(SCCc2ccccc2)nc1N do in these assays?
MCF10A rerep: 2%; HT1080-NT tox: 10%; KB-3-1 cytotox: inactive; HT1080 IDH1KD tx: 1%; KB-V1 cytotox: 23µM*; SW480 rereplic: -1%

How did NS(=O)(=O)c1cccc(NC(=O)CSc2nnc(-c3ccncc3)n2C2CC2)c1 do in these assays?
MCF10A rerep: 3%; HT1080-NT tox: 4%; KB-3-1 cytotox: inactive; HT1080 IDH1KD tx: -1%; KB-V1 cytotox: inactive; SW480 rereplic: 0%

Results for COc1ccccc1CN(C)C(=O)c1cccc(S(=O)(=O)N2CCc3ccccc3C2)c1 ?
MCF10A rerep: 5%; HT1080-NT tox: 4%; KB-3-1 cytotox: inactive; HT1080 IDH1KD tx: 3%; KB-V1 cytotox: inactive; SW480 rereplic: 13%
